Test in all cases: DAPPL (digital affinity profiling via proximity ligation, sequencing); 10 mM Tris-HCl pH 7.5, 50 mM NaCl, 1 mM DTT, 4% glycerol, room temperature, 30 min; GST-TFs on glutathione beads, 16-mer random dsDNA library, 0.1% formaldehyde crosslink after washing; high values mean tight binding
Test [1] deals with T1, FLI1 (Homo sapiens, UniProt Q01543 1-452).
T1 sequence: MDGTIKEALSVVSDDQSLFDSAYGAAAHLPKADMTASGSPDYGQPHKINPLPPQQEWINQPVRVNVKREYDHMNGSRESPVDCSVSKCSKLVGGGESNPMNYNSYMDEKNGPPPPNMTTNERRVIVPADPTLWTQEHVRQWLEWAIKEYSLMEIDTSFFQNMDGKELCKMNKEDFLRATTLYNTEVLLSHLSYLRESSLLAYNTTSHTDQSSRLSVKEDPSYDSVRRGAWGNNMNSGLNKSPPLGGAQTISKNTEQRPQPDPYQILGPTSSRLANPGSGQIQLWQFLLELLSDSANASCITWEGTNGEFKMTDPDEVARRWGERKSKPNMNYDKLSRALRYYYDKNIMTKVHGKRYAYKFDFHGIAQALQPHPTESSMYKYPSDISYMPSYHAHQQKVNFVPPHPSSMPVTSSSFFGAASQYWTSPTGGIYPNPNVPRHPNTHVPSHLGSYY
The following applies: protein: recombinant; tags: N-terminal GST; dsDNA, one strand shown. The procedure, abridged: (§1)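 A tag-only sample was pooled with DNA-barcoded human transcription factors that had been expressed in yeast as GST fusions and captured on glutathione beads. The pools were incubated for 30 min at room temperature with 200 nmole of a random double-stranded 16-mer DNA library in Tris/NaCl/DTT/glycerol buffer, then washed, crosslinked with 0.1% formaldehyde, proximity-ligated (BsaI/T4 ligase, 1 h, 37 °C), PCR-amplified and sequenced on an Illumina NextSeq500. Binding signal is each hexamer's read frequency for a factor divided by its frequency for the tag-only sample.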

For test [2], the target named is T2, ELK1 (Homo sapiens, UniProt P19419 1-428).
T2 sequence: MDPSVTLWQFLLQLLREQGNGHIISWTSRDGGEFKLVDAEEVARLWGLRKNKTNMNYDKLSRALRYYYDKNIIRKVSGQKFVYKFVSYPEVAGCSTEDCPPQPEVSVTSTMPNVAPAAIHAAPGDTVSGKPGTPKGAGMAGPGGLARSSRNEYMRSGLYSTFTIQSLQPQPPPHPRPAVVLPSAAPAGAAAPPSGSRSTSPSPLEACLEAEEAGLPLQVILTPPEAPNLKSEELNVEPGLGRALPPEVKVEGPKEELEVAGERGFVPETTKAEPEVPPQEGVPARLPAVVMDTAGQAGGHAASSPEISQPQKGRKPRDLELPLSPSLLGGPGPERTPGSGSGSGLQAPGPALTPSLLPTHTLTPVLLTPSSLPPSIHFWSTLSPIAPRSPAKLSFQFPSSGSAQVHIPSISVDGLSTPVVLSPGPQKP
To be noted: protein: recombinant; tags: N-terminal GST; dsDNA, one strand shown. Summed up:
as §1

Test [3] has as its target T3, GABPA (Homo sapiens, UniProt Q06546 1-454).
T3 sequence: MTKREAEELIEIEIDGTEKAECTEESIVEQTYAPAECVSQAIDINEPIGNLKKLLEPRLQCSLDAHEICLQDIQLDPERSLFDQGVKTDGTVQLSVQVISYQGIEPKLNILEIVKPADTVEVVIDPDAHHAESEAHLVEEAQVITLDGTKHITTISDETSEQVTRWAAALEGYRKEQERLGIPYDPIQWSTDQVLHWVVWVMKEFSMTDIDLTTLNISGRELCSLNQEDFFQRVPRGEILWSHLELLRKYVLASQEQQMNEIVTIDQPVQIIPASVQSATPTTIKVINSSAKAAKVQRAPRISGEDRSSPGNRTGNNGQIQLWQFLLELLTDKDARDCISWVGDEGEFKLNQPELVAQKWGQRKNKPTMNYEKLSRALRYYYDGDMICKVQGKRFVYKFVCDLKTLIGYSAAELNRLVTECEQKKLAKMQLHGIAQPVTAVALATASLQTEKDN
The following applies: protein: recombinant; tags: N-terminal GST; dsDNA, one strand shown. Summed up: as §1

In test [4] the target is T4, ERG (Homo sapiens, UniProt P11308 1-479).
T4 sequence: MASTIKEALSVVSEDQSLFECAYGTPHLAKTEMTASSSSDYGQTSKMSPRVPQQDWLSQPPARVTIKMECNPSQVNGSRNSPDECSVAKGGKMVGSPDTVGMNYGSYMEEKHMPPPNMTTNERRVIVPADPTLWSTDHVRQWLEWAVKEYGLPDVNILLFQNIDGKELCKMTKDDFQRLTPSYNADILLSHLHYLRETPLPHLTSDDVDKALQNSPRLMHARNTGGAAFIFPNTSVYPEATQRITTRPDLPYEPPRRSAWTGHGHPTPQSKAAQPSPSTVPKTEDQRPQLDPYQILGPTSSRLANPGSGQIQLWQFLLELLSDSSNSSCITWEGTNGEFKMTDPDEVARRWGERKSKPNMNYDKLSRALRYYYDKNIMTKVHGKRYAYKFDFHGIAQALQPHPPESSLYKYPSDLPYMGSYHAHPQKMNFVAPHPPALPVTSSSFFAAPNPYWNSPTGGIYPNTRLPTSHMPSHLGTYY
To be noted: protein: recombinant; tags: N-terminal GST; dsDNA, one strand shown. Summed up:
as §1

The target of test [5] is ELF1 (Homo sapiens, UniProt P32519 1-619). To be noted: protein: recombinant; tags: N-terminal GST; dsDNA, one strand shown. Summed up: as §1
Test [6] addresses T5, EHF (Homo sapiens, UniProt Q9NZC4 1-300).
T5 sequence: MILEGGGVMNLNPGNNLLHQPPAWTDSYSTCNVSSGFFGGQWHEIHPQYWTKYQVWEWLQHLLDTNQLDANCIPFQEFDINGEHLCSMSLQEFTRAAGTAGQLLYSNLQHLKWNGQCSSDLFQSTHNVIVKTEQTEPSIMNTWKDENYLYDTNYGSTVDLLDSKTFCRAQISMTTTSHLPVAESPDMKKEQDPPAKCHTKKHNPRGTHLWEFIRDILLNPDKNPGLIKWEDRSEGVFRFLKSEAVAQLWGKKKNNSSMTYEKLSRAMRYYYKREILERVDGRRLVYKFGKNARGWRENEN
To be noted: protein: recombinant; tags: N-terminal GST; dsDNA, one strand shown. Summed up:
as §1

Test [7] deals with SPI1 (Homo sapiens, UniProt P17947 1-270). To be noted: protein: recombinant; tags: N-terminal GST; dsDNA, one strand shown. Summed up:
as §1

The target in test [8] is SPIB (Homo sapiens, UniProt Q01892 1-262). To be noted: protein: recombinant; tags: N-terminal GST; dsDNA, one strand shown. Summed up: as §1
The target of test [9] is T6, ELK3 (Homo sapiens, UniProt P41970 1-407).
T6 sequence: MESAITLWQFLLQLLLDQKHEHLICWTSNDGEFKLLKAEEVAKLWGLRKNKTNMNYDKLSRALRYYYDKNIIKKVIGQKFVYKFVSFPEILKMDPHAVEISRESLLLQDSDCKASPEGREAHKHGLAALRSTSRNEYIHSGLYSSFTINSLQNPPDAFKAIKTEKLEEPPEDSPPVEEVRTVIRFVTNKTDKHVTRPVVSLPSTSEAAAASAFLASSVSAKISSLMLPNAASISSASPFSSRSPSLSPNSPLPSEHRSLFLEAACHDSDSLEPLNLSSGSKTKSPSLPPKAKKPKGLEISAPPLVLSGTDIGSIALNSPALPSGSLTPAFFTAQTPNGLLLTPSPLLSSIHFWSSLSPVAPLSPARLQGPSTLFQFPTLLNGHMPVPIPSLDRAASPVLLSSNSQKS
To be noted: protein: recombinant; tags: N-terminal GST; dsDNA, one strand shown. The procedure, abridged:
as §1

Test [10] deals with T7, FEV (Homo sapiens, UniProt Q99581 1-238).
T7 sequence: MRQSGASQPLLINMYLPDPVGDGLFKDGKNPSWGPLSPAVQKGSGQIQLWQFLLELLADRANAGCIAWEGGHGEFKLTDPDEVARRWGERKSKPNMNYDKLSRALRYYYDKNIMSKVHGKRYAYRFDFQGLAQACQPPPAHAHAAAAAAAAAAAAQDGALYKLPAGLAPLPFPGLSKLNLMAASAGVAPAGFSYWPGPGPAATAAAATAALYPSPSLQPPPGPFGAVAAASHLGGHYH
The following applies: protein: recombinant; tags: N-terminal GST; dsDNA, one strand shown. The procedure, abridged: as §1

In test [11] the target is ETV5 (Homo sapiens, UniProt P41161 1-510). To be noted: protein: recombinant; tags: N-terminal GST; dsDNA, one strand shown. The procedure, abridged: as §1
In test [12] the target is HSF1 (Homo sapiens, UniProt Q00613 1-529). The following applies: protein: recombinant; tags: N-terminal GST; chain copies: 3; dsDNA, one strand shown. The procedure, abridged: as §1
Test [13] deals with T8, SPIC (Homo sapiens, UniProt Q8N5J4 1-248).
T8 sequence: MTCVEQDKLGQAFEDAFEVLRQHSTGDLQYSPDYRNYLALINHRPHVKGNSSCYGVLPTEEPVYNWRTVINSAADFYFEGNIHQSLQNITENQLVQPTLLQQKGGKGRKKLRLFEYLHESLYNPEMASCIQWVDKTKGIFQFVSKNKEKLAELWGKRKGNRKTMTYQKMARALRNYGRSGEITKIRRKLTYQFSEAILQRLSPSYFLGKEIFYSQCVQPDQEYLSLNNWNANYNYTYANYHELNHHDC
To be noted: protein: recombinant; tags: N-terminal GST; dsDNA, one strand shown. Summed up:
as §1

The target in test [14] is ELF4 (Homo sapiens, UniProt Q99607 1-663). The following applies: protein: recombinant; tags: N-terminal GST; dsDNA, one strand shown. The procedure, abridged: as §1
Test [15] deals with T9, ELK4 (Homo sapiens, UniProt P28324-2 1-405).
T9 sequence: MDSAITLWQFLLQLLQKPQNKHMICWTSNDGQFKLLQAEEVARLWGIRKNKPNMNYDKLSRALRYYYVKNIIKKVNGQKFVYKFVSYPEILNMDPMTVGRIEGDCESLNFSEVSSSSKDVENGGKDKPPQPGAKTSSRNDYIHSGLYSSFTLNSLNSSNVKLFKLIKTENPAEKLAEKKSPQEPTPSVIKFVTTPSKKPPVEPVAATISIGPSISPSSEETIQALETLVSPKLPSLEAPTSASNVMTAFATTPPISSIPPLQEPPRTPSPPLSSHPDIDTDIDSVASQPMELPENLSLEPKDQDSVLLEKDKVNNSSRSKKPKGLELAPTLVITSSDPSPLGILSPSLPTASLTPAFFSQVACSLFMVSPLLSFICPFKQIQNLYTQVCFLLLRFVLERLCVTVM
To be noted: protein: recombinant; tags: N-terminal GST; dsDNA, one strand shown. Summed up: as §1

The target of test [16] is T10, ETV2 (Homo sapiens, UniProt O00321 1-342).
T10 sequence: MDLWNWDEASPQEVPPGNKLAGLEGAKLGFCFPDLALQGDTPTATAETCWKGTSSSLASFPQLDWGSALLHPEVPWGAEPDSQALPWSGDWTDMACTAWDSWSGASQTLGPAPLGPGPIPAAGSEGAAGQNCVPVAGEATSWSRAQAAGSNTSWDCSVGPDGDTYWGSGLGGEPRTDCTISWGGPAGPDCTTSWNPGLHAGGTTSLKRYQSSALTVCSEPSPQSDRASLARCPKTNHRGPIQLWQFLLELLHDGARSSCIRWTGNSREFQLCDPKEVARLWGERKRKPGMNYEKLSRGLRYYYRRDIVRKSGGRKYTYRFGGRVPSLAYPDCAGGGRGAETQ
To be noted: protein: recombinant; tags: N-terminal GST; dsDNA, one strand shown. Summed up: as §1

The target of test [17] is T11, ELF3 (Homo sapiens, UniProt P78545 1-371).
T11 sequence: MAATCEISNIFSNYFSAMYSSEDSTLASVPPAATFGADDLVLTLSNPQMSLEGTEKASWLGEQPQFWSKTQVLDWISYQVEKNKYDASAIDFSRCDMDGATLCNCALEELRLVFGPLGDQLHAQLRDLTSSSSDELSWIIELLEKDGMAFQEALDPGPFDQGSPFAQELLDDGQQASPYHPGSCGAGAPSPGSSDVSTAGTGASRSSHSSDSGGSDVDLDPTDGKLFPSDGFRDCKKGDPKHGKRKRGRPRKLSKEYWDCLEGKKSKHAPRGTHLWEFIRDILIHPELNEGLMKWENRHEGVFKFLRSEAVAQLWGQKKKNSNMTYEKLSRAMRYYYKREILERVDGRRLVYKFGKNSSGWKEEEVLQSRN
To be noted: protein: recombinant; tags: N-terminal GST; dsDNA, one strand shown. Summed up: as §1

Test [18] addresses CRX (Homo sapiens, UniProt O43186 1-299). The following applies: protein: recombinant; tags: N-terminal GST; dsDNA, one strand shown. The procedure, abridged: as §1
Test [19] deals with ETV1 (Homo sapiens, UniProt P50549 1-477). The following applies: protein: recombinant; tags: N-terminal GST; dsDNA, one strand shown. The procedure, abridged: as §1
Sequence of ETV1 (P50549 whole entry): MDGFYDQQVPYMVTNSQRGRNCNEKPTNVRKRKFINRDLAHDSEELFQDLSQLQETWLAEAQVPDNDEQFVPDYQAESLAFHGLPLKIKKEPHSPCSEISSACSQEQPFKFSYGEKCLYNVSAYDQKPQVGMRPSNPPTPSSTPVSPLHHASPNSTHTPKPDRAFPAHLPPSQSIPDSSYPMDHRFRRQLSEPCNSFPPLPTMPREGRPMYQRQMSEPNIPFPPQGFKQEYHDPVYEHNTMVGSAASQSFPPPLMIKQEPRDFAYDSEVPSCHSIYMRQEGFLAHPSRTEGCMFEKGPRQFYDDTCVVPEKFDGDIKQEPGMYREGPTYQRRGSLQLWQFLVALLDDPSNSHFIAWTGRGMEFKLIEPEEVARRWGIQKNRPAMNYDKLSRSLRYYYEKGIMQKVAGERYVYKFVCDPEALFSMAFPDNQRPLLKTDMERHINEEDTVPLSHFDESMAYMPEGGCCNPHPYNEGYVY

Sequence of ETV5 (P41161 whole entry): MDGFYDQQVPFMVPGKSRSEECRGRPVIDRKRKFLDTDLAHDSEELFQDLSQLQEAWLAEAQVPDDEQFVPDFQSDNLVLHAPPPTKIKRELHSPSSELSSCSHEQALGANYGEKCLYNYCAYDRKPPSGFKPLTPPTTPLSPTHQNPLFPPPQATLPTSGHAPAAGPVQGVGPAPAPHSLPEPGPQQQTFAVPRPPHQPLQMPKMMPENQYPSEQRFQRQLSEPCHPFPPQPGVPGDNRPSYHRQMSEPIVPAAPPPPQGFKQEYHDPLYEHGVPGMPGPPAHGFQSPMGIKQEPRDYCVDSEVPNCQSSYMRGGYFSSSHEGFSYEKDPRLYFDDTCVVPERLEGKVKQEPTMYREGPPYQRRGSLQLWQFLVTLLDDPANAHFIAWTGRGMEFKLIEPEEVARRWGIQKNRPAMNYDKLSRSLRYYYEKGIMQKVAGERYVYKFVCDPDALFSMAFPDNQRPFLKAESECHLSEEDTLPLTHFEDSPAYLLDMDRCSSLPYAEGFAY
Sequence of ELF1 (P32519 whole entry): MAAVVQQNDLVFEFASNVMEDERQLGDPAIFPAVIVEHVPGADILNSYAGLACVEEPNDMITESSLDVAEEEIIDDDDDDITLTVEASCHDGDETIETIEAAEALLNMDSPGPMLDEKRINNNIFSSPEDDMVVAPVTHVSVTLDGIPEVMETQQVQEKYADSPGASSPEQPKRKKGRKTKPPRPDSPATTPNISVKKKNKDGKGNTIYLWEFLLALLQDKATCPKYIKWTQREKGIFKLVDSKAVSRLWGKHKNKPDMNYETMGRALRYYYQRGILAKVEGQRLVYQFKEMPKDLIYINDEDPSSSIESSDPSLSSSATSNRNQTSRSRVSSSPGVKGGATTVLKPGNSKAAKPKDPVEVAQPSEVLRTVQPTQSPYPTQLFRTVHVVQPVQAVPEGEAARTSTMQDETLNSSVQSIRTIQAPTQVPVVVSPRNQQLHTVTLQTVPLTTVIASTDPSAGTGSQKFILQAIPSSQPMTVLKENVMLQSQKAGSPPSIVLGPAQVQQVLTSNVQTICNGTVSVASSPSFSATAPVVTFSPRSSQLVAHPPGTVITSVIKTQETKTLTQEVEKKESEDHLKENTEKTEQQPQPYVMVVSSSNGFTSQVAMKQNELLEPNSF
Sequence of SPIB (Q01892 whole entry): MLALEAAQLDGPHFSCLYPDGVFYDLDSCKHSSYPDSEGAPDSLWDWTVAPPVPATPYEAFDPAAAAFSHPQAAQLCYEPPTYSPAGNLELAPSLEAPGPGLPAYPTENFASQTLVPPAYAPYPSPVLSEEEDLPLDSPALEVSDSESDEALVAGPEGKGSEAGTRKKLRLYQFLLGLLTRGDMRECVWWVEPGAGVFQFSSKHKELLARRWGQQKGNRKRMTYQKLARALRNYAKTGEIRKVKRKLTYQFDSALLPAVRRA
Sequence of HSF1 (Q00613 whole entry): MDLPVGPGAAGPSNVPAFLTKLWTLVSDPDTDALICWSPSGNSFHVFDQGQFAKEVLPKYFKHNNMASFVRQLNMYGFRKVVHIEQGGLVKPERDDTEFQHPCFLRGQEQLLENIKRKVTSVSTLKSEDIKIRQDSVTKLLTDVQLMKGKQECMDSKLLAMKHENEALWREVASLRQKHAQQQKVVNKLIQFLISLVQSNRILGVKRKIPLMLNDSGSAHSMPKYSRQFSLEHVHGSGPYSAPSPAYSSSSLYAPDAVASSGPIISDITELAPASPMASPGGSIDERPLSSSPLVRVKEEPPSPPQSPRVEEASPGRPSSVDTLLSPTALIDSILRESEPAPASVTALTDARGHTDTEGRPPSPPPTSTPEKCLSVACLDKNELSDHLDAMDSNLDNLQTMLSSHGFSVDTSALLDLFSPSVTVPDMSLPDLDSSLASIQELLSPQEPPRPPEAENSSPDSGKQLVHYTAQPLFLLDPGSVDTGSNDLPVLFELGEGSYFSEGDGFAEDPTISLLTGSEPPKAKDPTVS
Sequence of ELF4 (Q99607 whole entry): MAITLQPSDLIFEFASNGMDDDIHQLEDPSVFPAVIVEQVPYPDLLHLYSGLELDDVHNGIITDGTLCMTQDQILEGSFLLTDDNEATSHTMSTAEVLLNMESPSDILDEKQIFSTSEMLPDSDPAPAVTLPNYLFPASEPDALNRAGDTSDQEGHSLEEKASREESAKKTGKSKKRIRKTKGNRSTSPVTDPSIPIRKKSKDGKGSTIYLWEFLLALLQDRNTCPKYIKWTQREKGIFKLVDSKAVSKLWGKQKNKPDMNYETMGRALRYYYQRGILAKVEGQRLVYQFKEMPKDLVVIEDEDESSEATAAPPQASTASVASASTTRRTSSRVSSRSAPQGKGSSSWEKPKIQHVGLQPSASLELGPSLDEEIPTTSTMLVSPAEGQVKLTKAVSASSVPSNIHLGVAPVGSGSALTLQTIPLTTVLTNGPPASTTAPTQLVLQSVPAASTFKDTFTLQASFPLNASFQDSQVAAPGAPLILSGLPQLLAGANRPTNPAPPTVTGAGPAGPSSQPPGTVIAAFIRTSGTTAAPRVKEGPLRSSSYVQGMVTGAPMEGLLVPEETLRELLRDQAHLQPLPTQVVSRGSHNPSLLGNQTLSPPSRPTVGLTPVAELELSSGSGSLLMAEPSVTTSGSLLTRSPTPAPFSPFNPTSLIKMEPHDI
Sequence of CRX (O43186 whole entry): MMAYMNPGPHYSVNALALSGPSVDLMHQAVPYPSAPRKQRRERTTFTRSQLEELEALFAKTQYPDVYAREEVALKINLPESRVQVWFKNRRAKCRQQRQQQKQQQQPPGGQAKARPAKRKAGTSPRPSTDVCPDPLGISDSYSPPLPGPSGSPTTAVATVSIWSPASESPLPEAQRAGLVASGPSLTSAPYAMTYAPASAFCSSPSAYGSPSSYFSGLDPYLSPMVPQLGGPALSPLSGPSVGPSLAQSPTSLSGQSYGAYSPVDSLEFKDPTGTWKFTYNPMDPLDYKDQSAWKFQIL

As to TGCCTT, the binding signal in test [1] was 1.29 fold enrichment (6-mer frequency, TF over GST control); in [2], 1.38 fold enrichment (6-mer frequency, TF over GST control); in [3], 1.54 fold enrichment (6-mer frequency, TF over GST control); in test [4] it was 1.35 fold enrichment (6-mer frequency, TF over GST control); in test [5] it was 1.33 fold enrichment (6-mer frequency, TF over GST control); in [6], 1.3 fold enrichment (6-mer frequency, TF over GST control). Besides, the binding signal was 1.44 fold enrichment (6-mer frequency, TF over GST control) in [7]; 1.35 fold enrichment (6-mer frequency, TF over GST control) in test [8]; 1.24 fold enrichment (6-mer frequency, TF over GST control) in [9]; 1.3 fold enrichment (6-mer frequency, TF over GST control) in [10]; 1.36 fold enrichment (6-mer frequency, TF over GST control) in test [11]; 1.27 fold enrichment (6-mer frequency, TF over GST control) in test [12]. For the same sequence, the binding signal is 1.55 fold enrichment (6-mer frequency, TF over GST control) in test [13]; 1.27 fold enrichment (6-mer frequency, TF over GST control) in test [14]; 1.43 fold enrichment (6-mer frequency, TF over GST control) in [15]; 1.2 fold enrichment (6-mer frequency, TF over GST control) in test [16]; 1.45 fold enrichment (6-mer frequency, TF over GST control) in test [17]; 1.33 fold enrichment (6-mer frequency, TF over GST control) in test [18]. In addition, the binding signal in [19] was 1.34 fold enrichment (6-mer frequency, TF over GST control).

For the origin of these results see PMC7862700, “An all-to-all approach to the identification of sequence-specific readers for epigenetic DNA modifications on cytosine”.
